Results on 14 molecules are retold here after PubChem BioAssay.

Molecules are shown by their SMILES. Calls of active or inactive are those of the source.

Assay [1] has as its system PRMT1 (protein arginine N-methyltransferase 1). Description: PRMT1 binders on small-molecule microarrays, primary screen, biochemical, small-molecule microarray, 635 nm fluorescence (AID 1088).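 Further: binding of Prmt1 protein to compounds spotted on small-molecule microarray slides.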 Conditions: small-molecule microarray binding, higher = more signal.
Assay [2] is described as follows: yeast growth modulation, basal conditions, primary screen, YJM789 clinical isolate, OD600, 24 h (AID 1089).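 Further: growth of clinical yeast isolate S. cerevisiae YJM 789 seeded 1000 cells per well; test concentration not given here.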 Conditions: S. cerevisiae YJM789 growth, higher = more signal, called active from +8 up or from −8 down.
Assay [3] is described as follows: fission yeast growth modulation, primary screen, strain 972, OD600, 24 h, no modulator (AID 1090).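 Further: basal condition with compound alone and no growth modifier present; test concentration not given here.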 Conditions: S. pombe 972 growth, higher = more signal, called active from +8 up or from −8 down.
Assay [4] in a line: S. cerevisiae growth modulation with rapamycin, primary screen, strain BY4716, OD600, 96 h (AID 1091). Further: test concentration not given here. Conditions: higher = more signal, called active from +8 up or from −8 down.
Assay [5] addresses Torsin-1A-interacting protein 2 (Homo sapiens) (UniProt Q8NFQ8). The assay is described as follows: LULL1 binders on small-molecule microarray, primary screen, cell lysate, human LULL1 lysate, 635/667 nm fluorescence (AID 1092).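 Further: probe is lysate of COS7 cells overexpressing human LULL1; score merges per-feature 667 nm fluorescence with signal-to-noise.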 Conditions: hLULL1 lysate binding, 635 nm fluorescence, higher = more signal.
Assay [6] in a line: E. coli growth modulation, two-sided OD650, primary screen, E. coli filamentation project, strain DRC41, 24 h (AID 1093).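 Further: MC1000 strain lacking acrAB efflux and sulA so SOS filamentation is blocked; test concentration not given here.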 Conditions: OD650, 24 h, higher = more signal, called active from +8 up or from −8 down.
Assay [7] can be described thus: small-molecule microarray binders of probe aLefty2, primary screen, biochemical, biotinylated probe, 635/667 nm fluorescence (AID 1094).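 Further: score merges spot fluorescence near 667 nm with spot signal-to-noise ratio.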 The following applies: higher = more signal.
The subject of assay [8] is Noggin (protein binding on small-molecule microarray). Description: Noggin binders on small-molecule microarray, primary screen, biochemical, 635/667 nm fluorescence (AID 1095).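 Further: score merges 667 nm feature fluorescence with signal to noise over triplicate slides.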 Conditions: 635 nm fluorescence, higher = more signal.
For assay [9], the target named is Neurogenic locus notch homolog protein 3 (Homo sapiens) (UniProt Q9UM47). Description: NOTCH3 binders on small-molecule microarray, primary screen, biochemical, 635/667 nm fluorescence (AID 1096). Conditions: NOTCH3 binding, 635 nm fluorescence, higher = more signal.
The nature of assay [10]: small-molecule microarray binders of probe aEGFR, primary screen, biochemical, biotinylated probe, 635/667 nm fluorescence (AID 1097).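 Further: probe is a biotinylated anti-EGFR antibody binding compounds printed on slides; score combines fluorescence near 667 nm and signal to noise of each spot.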 The following applies: higher = more signal.

Sequence of Torsin-1A-interacting protein 2 (Homo sapiens) (Q8NFQ8 whole entry, looked up): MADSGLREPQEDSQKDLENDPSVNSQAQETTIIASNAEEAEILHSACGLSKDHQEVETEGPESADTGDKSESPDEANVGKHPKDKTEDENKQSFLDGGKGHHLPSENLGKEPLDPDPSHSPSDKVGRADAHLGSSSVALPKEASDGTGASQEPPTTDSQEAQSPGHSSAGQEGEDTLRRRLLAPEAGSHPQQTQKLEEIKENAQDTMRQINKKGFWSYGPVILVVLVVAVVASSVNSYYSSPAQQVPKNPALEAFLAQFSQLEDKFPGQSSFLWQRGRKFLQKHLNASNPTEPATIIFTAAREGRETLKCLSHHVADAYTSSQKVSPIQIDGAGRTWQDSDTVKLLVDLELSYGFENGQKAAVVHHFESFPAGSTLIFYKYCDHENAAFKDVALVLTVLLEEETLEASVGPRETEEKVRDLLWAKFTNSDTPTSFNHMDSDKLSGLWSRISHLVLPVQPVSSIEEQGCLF
Sequence of Neurogenic locus notch homolog protein 3 (Homo sapiens) (Q9UM47 whole entry, looked up): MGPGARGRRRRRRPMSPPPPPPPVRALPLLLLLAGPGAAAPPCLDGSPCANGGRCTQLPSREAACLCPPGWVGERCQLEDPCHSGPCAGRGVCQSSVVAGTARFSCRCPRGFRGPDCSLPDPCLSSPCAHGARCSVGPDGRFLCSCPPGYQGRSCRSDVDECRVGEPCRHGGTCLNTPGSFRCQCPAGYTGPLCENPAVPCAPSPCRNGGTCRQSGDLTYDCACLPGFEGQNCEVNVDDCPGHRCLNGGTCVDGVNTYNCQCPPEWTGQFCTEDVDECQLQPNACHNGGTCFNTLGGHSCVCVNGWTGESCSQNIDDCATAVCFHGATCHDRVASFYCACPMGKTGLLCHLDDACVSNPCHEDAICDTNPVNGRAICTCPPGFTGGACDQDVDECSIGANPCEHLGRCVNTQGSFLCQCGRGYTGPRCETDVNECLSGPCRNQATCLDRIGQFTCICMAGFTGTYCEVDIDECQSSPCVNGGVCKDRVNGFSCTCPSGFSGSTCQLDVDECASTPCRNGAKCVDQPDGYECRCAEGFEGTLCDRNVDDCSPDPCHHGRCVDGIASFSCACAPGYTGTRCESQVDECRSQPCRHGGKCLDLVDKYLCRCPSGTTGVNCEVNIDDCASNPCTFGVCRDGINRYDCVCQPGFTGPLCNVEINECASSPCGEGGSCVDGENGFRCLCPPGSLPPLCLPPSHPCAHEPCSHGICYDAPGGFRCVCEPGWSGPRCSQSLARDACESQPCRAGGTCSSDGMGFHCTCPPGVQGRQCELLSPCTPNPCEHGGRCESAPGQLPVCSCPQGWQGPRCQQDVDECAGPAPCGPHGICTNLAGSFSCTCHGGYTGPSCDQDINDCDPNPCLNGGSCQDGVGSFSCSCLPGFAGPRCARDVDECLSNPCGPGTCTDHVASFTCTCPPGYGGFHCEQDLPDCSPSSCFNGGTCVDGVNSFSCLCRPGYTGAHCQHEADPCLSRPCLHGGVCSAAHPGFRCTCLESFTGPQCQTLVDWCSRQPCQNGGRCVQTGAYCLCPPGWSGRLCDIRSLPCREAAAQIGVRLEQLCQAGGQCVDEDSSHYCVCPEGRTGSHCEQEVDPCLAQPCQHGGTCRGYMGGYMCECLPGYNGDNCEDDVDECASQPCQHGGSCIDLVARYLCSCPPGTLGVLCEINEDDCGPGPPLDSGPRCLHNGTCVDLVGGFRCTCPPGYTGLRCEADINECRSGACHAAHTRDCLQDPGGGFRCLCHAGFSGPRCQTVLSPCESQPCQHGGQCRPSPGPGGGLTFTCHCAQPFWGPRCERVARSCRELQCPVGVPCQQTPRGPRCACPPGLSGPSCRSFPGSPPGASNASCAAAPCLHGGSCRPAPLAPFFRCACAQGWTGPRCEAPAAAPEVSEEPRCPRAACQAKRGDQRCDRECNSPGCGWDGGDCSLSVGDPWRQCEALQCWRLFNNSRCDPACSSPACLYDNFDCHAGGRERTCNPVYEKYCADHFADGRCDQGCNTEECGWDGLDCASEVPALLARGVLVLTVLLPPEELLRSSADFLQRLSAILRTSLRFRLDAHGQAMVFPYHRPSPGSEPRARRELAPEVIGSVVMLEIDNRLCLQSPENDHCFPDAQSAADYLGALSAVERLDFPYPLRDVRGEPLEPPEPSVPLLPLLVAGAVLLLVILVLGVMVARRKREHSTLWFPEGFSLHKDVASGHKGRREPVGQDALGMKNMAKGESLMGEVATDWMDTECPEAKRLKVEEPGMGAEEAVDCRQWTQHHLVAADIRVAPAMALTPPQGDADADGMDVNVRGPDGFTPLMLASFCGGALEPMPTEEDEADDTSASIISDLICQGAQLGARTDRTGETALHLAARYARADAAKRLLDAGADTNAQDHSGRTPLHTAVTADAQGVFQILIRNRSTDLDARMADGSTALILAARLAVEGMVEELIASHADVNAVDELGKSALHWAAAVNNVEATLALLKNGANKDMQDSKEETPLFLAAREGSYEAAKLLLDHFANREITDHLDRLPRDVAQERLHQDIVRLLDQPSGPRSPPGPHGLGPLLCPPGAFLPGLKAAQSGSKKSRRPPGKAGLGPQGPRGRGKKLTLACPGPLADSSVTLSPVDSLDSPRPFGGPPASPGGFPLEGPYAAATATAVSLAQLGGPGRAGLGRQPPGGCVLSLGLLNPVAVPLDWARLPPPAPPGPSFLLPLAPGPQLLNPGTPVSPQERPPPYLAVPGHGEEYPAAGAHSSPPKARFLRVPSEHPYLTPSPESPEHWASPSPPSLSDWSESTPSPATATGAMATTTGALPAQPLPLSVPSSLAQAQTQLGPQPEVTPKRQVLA

Consider `C[C@]1(C(=O)NCC(F)(F)F)c2ccccc2C(=O)N(Cc2cc(C(F)(F)F)cc(C(F)(F)F)c2)[C@H]1c1ccc(CO)cc1`, for which the composite z-score in assay [1] was 0.594; in assay [5], 1.35; in [7], -0.114; in assay [8], -0.736; in assay [9] it was -0.802; in assay [10] it was -0.11. For the same molecule, the z-score in [2] was 0.182 (inactive); in [3] it was -0.0136 (inactive); in [4] it was -0.0066 (inactive); in [6], 1.07 (inactive).
For the molecule `CCOC(=O)C[C@H]1[C@H](OC(=O)c2ccc(-c3ccccc3)cc2)[C@@H](NC(=O)c2ccc(-c3ccccc3)cc2)c2cc(OCCCO)ccc2N1C(=O)c1ccccc1`, the composite z-score in assay [1] was 1.26; in [5], 1.69; in [7], -0.275; in assay [8], 0.253; in assay [9] it was 1.07; in assay [10], -0.183. Also, the z-score in [2] was 0.495 (inactive); in assay [3], 0.785 (inactive); in assay [4], 1.3 (inactive); in [6], -0.783 (inactive).
On to `C=C(CCCC)C(=O)CC[C@H](OC(=O)c1ccccc1-c1ccccc1C(=O)O)c1cccc(OCCO)c1`, for which the composite z-score in assay [1] is 0.317; in assay [5], 1; in assay [7], -0.186; in assay [8] it was 0.135; in assay [9], -0.186; in assay [10] it was -0.221. The z-score in assay [2] is -0.0349 (inactive); in assay [3], -0.386 (inactive); in assay [4] it was -0.678 (inactive); in assay [6], 0.171 (inactive).
Take `O=C1O[C@H](c2ccccc2)[C@H](c2ccccc2)N2[C@H]1[C@@H](C(=O)N1CCCCCCC1)[C@]1(C(=O)Nc3ccc(C#CCCO)cc31)[C@H]2c1ccc(O)cc1`: the composite z-score in assay [1] came to 1.54; in [5] it was 5.04; in [7], 1.78; in [8], 0.731; in [9] it was 1.02; in [10], 1.38. In addition, the z-score was 0.6 (inactive) in assay [2], -0.36 (inactive) in assay [3], 1.45 (inactive) in [4] and 2.08 (inactive) in [6].
`Cc1ccc(S[C@]2(C(=O)NCc3ccccc3)CC(=O)N(Cc3ccccc3Cl)[C@@H]2c2ccc(CO)cc2)cc1`: the composite z-score was 1.17 in assay [1]; 2.07 in [5]; 0.145 in assay [7]; -0.761 in assay [8]; -0.0303 in [9]; -0.258 in assay [10]. In addition, the z-score is 0.373 (inactive) in assay [2], -0.0114 (inactive) in assay [3], 0.227 (inactive) in [4] and -2.31 (inactive) in assay [6].
For the molecule `C=C(COC)C(=O)CC[C@@H](OC(=O)c1ccccc1-c1ccccc1C(=O)O)c1ccccc1OCCO`, the composite z-score was 1.37 in [1]; -0.225 in assay [5]; -0.122 in assay [7]; 0.641 in assay [8]; 0.586 in assay [9]; -0.184 in assay [10]. Moreover, the z-score in [2] is -1.4 (inactive); in assay [3], -1.95 (inactive); in assay [4], -1.12 (inactive); in assay [6], -0.434 (inactive).
For `O=C1c2ccccc2[C@](Cc2ccccc2I)(C(=O)NCCN2CCOCC2)[C@H](c2ccc(CO)cc2)N1Cc1ccccc1C(F)(F)F`, the composite z-score is 1.56 in assay [1]; 2.95 in assay [5]; -0.0376 in [7]; 0.307 in [8]; 1.01 in [9]; -0.109 in assay [10]. Further, the z-score was -1.06 (inactive) in assay [2], -1.06 (inactive) in [3], -0.132 (inactive) in assay [4] and -1.82 (inactive) in assay [6].
`C=CCC(OC(C)=O)[C@@H]1[C@@H](N(Cc2cccc3ccccc23)C(=O)c2ccc(C)cc2)c2cc(OCCCO)ccc2N1C(=O)Cc1ccc2ccccc2c1` (stereo not given in full): the composite z-score in assay [1] was -0.52; in [5], 0.318; in [7], -0.113; in assay [8], -0.206; in assay [9], 0.141; in assay [10], -0.184. For the same molecule, the z-score in assay [2] was -1.8 (inactive); in assay [3] it was -0.825 (inactive); in assay [4], -0.614 (inactive); in assay [6], 1.17 (inactive).
For the molecule `C=C(C(=O)CC[C@@H](OC(=O)c1ccccc1-c1ccccc1C(=O)O)c1ccc(OCCO)cc1)C(C)C`, the composite z-score in assay [1] is 1.55; in [5] it was 1.25; in [7], 0.0028; in assay [8] it was 1.35; in assay [9] it was 1.15; in assay [10] it was -0.0755. For the same molecule, the z-score in [2] was -0.694 (inactive); in [3], -1.26 (inactive); in assay [4], -1.3 (inactive); in assay [6] it was 0.416 (inactive).
Regarding `COCCOC(=O)N1C(=O)[C@@]2(c3ccccc31)[C@H](C(=O)Nc1nc3ccccc3s1)[C@H]1C(=O)O[C@H](c3ccccc3)[C@H](c3ccccc3)N1[C@@H]2c1ccccc1OCCO`, the composite z-score in [1] is 1.56; in [5], 2.73; in [7] it was 0.248; in assay [8], 0.579; in assay [9], 1.1; in [10] it was -0.0035. Further, the z-score was 2.4 (inactive) in [2], 2.78 (inactive) in assay [3], 5.08 (inactive) in [4] and 0.694 (inactive) in assay [6].
`C=C[C@H](C)[C@@H](OC(=O)Nc1ccc(SC)cc1)c1ccc(OCCO)cc1`: the composite z-score in assay [1] is 0.191; in assay [5] it was 1.84; in assay [7] it was -0.0391; in assay [8], 1.05; in [9] it was 0.487; in [10], -0.225. Also, the z-score in assay [2] was 0.613 (inactive); in assay [3] it was -0.583 (inactive); in [4] it was 1.92 (inactive); in assay [6], 0.441 (inactive).
On to `C=CCOC(=O)[C@H]1[C@@H]2C(=O)O[C@@H](c3ccccc3)[C@@H](c3ccccc3)N2[C@@H](c2ccc(OCCOC(=O)[C@H]3C[C@H]4C(=O)NCC(=O)N4[C@H]3c3cccc(OCCO)c3)cc2)[C@]12C(=O)Nc1ccc(I)cc12`, for which the composite z-score in [1] was 1.54; in assay [5] it was 2.78; in [7] it was -0.172; in assay [8], 1.69; in assay [9] it was 1.06; in assay [10], 0.0389. The z-score in assay [2] was 1.29 (inactive); in assay [3] it was 0.682 (inactive); in assay [4], 3.48 (inactive); in assay [6] it was 0.0763 (inactive).
In the case of `CC(C)N1CC=CC23O[C@@H]4/C=C\CCCOC(=O)C4[C@H]2C(=O)N(C(C)CO)[C@@H]3C1=O` (stereo not given in full), the composite z-score was 0.336 in [1]; 1.95 in assay [5]; -0.174 in assay [7]; -1.25 in assay [8]; -0.155 in assay [9]; -0.297 in assay [10]. The z-score in [2] was -1 (inactive); in assay [3], -1.09 (inactive); in assay [4], -1.08 (inactive); in [6], 1.8 (inactive).
For `COC(=O)[C@@]1(Cc2ccc(F)cc2)[C@H]2c3cc(C(=O)N4CCCC4)n(CCc4c[nH]c5cc(F)ccc45)c3C[C@H]2CN1C(=O)c1ccccc1`, the composite z-score in assay [1] was 0.765; in assay [5] it was 3.39; in assay [7] it was 0.605; in assay [8], 0.344; in assay [9] it was 1.02; in assay [10], 0.756. The z-score in assay [2] is 0.0277 (inactive); in [3], 1.24 (inactive); in assay [4], 1.94 (inactive); in [6], -0.167 (inactive).
